From PubChem BioAssay AID651657 (Broad Institute, 2012)
Measured potencies and affinities stand elsewhere. Unmarked numbers belong to inactive results.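 Rule for the calls: active = signal falls, with fitted half-maximal concentration at most twice the top valid dose tested; inconclusive = flat curve with partial signal loss, or poor curve fit; inactive = the rest, including signal rising instead.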

What follows are molecules tested against DNA repair and recombination protein RAD54-like (Homo sapiens) (UniProt Q92698) (assay: RAD54 Holliday junction migration blockers – biochemical, fluorescence, cherry-picked samples, dose series, confirmation (AID 651657)). Conditions: RAD54 branch migration, FAM/BHQ fluorescence, 60 min; series mostly up to 50 µM; activity change, negative = inhibition: at the top concentration.
Chain of DNA repair and recombination protein RAD54-like (Homo sapiens) (Q92698 whole entry, looked up): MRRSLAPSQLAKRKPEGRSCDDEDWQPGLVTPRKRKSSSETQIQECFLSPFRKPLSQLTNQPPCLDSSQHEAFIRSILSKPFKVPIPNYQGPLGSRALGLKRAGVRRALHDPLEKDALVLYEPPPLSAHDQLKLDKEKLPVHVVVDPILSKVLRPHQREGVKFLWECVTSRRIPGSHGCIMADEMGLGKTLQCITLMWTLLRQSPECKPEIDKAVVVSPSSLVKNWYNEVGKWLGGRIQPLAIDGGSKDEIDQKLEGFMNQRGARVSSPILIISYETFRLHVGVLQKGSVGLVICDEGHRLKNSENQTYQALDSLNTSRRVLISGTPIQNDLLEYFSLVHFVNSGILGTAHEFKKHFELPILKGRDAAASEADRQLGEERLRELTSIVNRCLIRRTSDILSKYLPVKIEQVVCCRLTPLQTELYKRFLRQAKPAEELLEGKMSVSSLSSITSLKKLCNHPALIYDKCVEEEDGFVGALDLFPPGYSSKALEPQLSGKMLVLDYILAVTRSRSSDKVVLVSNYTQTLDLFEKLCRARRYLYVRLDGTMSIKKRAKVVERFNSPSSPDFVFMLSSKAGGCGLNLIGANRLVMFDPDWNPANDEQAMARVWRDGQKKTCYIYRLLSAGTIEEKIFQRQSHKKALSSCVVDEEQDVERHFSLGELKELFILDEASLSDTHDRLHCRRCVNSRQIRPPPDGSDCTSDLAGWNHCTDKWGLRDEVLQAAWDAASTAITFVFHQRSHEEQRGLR
`Nc1ccnn1C1CCNCC1` was tested, and the “activity change, negative = inhibition” value was 0.708%. `CCN1CCN(c2ccc(N)c(C)c2)CC1` was tested, and the “activity change, negative = inhibition” value was -10.9%. `Nc1ccc(CCN2CCCC2)cc1` was tested, and the “activity change, negative = inhibition” value was -2.84%.
